# Assay outcomes from PubChem BioAssay.
# BAZ2B block: blocks human BAZ2B; AlphaScreen BAZ2B-H3K14Ac peptide displacement; AID 504333; 4.4% of 360,000 active; Q9UIF8; Potency, µM (series often up to 114 µM), for the others: at the top dose activity change, negative = inhibition, hits mostly inhibitors; note: % is set by controls: 0 for no effect and ±100 for the full control effect; nearly all actives have a fitted effect of over 60% in size
# Target sequence (Q9UIF8 whole entry, looked up): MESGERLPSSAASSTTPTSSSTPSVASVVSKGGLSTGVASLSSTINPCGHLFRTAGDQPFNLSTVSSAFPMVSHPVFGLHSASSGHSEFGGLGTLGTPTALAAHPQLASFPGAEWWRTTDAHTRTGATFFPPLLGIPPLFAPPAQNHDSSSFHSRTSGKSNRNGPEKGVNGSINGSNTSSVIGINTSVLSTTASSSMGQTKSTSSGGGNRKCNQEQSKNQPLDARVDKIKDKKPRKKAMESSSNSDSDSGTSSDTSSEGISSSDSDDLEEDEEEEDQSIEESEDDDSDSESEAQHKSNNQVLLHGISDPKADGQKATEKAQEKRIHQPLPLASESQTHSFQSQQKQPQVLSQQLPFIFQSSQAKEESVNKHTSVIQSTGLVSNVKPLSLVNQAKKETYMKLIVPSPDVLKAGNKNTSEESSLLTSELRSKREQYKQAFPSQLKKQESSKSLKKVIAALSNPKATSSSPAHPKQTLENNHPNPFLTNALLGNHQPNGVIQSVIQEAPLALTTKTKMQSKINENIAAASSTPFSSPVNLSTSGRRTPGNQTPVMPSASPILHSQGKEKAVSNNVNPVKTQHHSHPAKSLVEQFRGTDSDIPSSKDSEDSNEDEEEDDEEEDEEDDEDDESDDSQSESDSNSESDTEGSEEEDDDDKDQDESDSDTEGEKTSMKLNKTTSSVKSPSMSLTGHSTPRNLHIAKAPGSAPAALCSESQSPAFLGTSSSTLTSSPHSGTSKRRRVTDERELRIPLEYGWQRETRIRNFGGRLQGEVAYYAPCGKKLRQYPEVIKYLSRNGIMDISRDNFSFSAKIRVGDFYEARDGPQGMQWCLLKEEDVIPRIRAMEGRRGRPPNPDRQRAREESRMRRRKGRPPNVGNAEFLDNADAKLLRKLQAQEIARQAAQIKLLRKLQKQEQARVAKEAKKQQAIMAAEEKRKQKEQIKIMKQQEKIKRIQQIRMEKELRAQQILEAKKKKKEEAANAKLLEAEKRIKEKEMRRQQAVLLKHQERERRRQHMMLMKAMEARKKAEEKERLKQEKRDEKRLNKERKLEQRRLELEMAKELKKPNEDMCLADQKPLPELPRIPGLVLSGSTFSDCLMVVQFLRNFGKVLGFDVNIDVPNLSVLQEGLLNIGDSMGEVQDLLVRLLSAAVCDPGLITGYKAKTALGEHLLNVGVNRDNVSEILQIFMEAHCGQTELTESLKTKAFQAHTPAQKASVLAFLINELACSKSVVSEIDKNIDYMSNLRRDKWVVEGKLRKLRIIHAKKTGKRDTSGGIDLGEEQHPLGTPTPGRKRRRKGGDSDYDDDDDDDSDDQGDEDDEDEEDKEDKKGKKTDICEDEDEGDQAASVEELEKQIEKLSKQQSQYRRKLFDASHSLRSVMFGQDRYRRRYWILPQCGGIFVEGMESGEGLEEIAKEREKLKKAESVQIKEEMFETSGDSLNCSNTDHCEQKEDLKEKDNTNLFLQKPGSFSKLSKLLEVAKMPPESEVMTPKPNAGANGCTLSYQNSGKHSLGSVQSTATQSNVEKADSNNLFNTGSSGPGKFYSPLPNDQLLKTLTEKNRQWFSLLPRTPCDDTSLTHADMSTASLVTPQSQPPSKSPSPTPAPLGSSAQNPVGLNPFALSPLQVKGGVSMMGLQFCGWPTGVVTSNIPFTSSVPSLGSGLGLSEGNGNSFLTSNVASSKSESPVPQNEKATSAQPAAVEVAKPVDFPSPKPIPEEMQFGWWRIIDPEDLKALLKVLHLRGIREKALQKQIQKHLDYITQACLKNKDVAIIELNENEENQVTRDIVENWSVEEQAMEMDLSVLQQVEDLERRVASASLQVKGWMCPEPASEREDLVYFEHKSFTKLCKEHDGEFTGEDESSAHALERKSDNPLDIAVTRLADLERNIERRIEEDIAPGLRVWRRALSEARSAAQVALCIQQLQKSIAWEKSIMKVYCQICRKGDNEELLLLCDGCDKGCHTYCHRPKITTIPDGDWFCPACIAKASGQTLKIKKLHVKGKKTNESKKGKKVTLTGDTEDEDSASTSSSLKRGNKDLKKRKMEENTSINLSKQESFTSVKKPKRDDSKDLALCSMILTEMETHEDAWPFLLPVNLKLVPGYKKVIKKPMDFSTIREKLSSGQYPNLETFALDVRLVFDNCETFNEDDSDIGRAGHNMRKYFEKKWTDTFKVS
#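 AlphaScreen luminescence quantifies BAZ2B engagement of H3K14Ac peptide; the protein and biotinylated peptide are both at 50 nM final, buffer PBS pH 7.4 with 0.01% Tween-20, all steps at room temperature.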
# TDP1 inh: blocks human tyrosyl-DNA phosphodiesterase 1. recombinant TDP1, AlphaScreen DNA substrate cleavage. Potency, µM (titrated, usually from 130 µM), without a hit: top-dose activity change, negative = inhibition, actives largely listed as inhibitors. 0.28% of 350,000 active. AID 485290; note: % is set by controls: 0 for no effect and ±100 for the full control effect; nearly all actives have a fitted effect of over 40% in size
#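 Recombinant human Tdp1 (E. coli-expressed, 1 nM final) preincubated with compounds 15 min at room temperature, then 5'-biotin/3'-phosphotyrosine-FITC DNA substrate (15 nM final) added for 5 min. AlphaScreen beads (10 ug/ml final) added 10 min; cleavage lowers signal.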
# Sfp inh: inhibitors of Bacillus subtilis Sfp phosphopantetheinyl transferase; 3.5% of 310,000 active; Potency, µM, for inactives: largest response in the series, negative = inhibition, hits mostly inhibitors; Biochemical Sfp PPTase activity, qHTS; Q9F4F7; AID 1490;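 note: the enzyme is Sfp with the accession as filed and its product quenches rhodamine fluorescence; 0% = enzyme reaction without inhibitor and -100% = no enzyme wells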
#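 After 15 min at room temperature with compound, 15 nM Sfp received 5 uM rhodamine-CoA plus 12.5 uM BHQ-2-ybbR (50 mM Hepes pH 7.6, 10 mM MgCl2). Rate came from the fluorescence difference over 30 min, ex 525/em 598 nm.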
# G9a block: inhibitors of human histone lysine methyltransferase G9a; Q96KQ7; G9a H3K9 monomethylation, AlphaScreen, 2 h; Potency, µM (highest dose often 102 µM), for inactives: at the highest dose activity, negative = inhibition, actives largely listed as inhibitors; 8.8% of 350,000 active; AID 504332; note: % is set by controls: 0 for no effect and ±100 for the full control effect; nearly all actives have a fitted effect of over 75% in size
#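 Enzyme 20 nM + cpd, 15 min RT; add b-H3K9 pep 500 nM / SAM 20 uM; 2 h RT; anti-H3K9me1 Ab 0.5 ug/mL + SA donor / anti-rabbit acceptor beads 20 ug/mL each, 10 min; AlphaScreen read.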
# JMJD2A Tudor inh: inhibitors of human JMJD2A Tudor domain. 4.4% of 390,000 active. Potency, µM (top dose mostly 114 µM), for the others: top-dose activity change, negative = inhibition, actives largely listed as inhibitors. AlphaScreen JMJD2A-Tudor / H3K4me3 peptide binding. O75164; note: % is set by controls: 0 for no effect and ±100 for the full control effect; nearly all actives have a fitted effect of over 50% in size
# HP1b binding inh: HP1-beta chromodomain-methylated histone interaction inhibition; P83916; AlphaScreen HP1-beta / biotin-H3K9me3 peptide binding; Potency, µM (series often up to 114 µM), inactives show top-dose activity change, negative = inhibition, actives largely listed as inhibitors; 0.56% of 390,000 active; note: nearly all actives have a fitted effect of over 70% in size
#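 Compound inhibition of the preformed complex between 50 nM HP1-beta and 50 nM biotinylated H3K9me3 peptide was read by AlphaScreen. Buffer was PBS pH 7.4 with 0.01% Tween-20. Incubations ran 30 min at room temperature, with 10 ug/mL donor/acceptor beads.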
# * marks the source's active call; other numbers are inactive results; ? = inconclusive; / = no result given; ! = not confirmed by another sample; [ ] = another dose, or the depositor's remark. Most compounds without a hit are left out; they make up all but 12% or so of the library. Calls come from the whole dose curve; as a rule, active = well fitted curve in the direction sought with a large enough effect; inconclusive = small, poorly fitted or top-dose-only effect, or another doubt; inactive = no such curve, though single readings can be large; an effect the other way counts as inactive or inconclusive. Potency is the fitted concentration of half-maximal effect.
SMILES,BAZ2B block,TDP1 inh,Sfp inh,G9a block,JMJD2A Tudor inh,HP1b binding inh
Cc1ccc(S(=O)(=O)N/N=C/c2cc([N+](=O)[O-])ccc2O)cc1[N+](=O)[O-],?,9%,?,50µM*,?,-14%
O=C(O)c1ccc(-c2ccc(-c3ccccc3)cc2)s1,50µM*,13%,4%,?,/,/
O=c1c(-c2ccccc2)c(O)c2cccc3c2n1CCC3,-38%,4%,15%,40µM*,15%,53%
COC(=O)C1Cc2c([nH]c3ccccc23)C2(CCN(Cc3ccccc3)CC2)N1 (configuration not stated),?,/,-5%,45µM*,?,-15%
CC(C)C[C@@H](NC(=O)C1CCC(CNC(=O)[C@H](Cc2ccccc2)NC(=O)OC(C)(C)C)CC1)C(=O)O (some centres not stated),2%,/,1%,?,28µM*,11%
CN(Cc1ccccc1)C(=O)CSc1nc2ccccc2n1Cc1ccccc1F,-9%,4%,/,0%[12.7 µM],2%,48%
Cc1noc(C)c1NC(=O)N(C)C[C@H]1Oc2ccc(NC(=O)C3CCCCC3)cc2C(=O)N([C@H](C)CO)C[C@@H]1C,/,1%,/,/,-18%,33%
CCN1C(=O)/C(=C\c2ccc(-c3cccc(C(=O)OC)c3)o2)SC1=Nc1ccc(C(=O)O)cc1,-36%,/,-28%,/,/,/
O=C1OCC(c2ccccc2)=C1c1ccccc1,3%,0%,10%,-6%[59 µM],-8%,11%
CCOC(=O)c1cc2c(=O)n3ccccc3nc2n(Cc2ccco2)c1=NC(=O)c1ccc(OC)cc1,-8%,-8%,?,-12%,9%,22%
Cc1nc2ccccc2c(=O)n1/N=C/c1ccccc1F,5%,/,12%,-1%,2%,21%
CN(c1ccccc1C(=O)Nc1ccc2c(c1)n(C)c(=O)n2C)S(C)(=O)=O,-9%,/,14%,1%,-7%,37%
O=c1oc(-c2ccc([N+](=O)[O-])cc2)nc2ccccc12,-7%,4%,15%,-3%,-18%,12%
N=C(N)N1CCN(Cc2ccccc2)CC1,0%,3%,8%,13%,/,/
O=c1c(-c2ccc(F)cc2)nc2cnc(Nc3ccccc3)nc2n1Cc1cccs1,/,/,-5%,3%[12.7 µM],/,/
COc1ccc(NC(=O)N2CCCC2C(=O)NCCc2ccccc2)cc1 (configuration not stated),8%,/,20%,21%,3%,34%
O=C(NC(=S)Nc1ccc(N2CCCCC2)cc1)c1ccco1,45µM*,10%,0%,?,40µM*,16µM*
Cc1ccc(S(=O)(=O)N2CCCC2C(=O)Nc2nc3c(s2)CCCC3)cc1 (configuration not stated),?,4%,0%,45µM*,-24%,-5%
O=C(/C=C/c1ccccc1Cl)c1cccnc1,-7%,5%,32µM*,35µM*,-19%,22%
COc1ccc(Nc2nc(NCc3ccco3)nc(N/N=C/c3ccc(O)cc3)n2)cc1,22µM*,-5%,4%,?,?,-15%
CC1CCN(C(=O)CSc2nnc(Cc3cc(=O)[nH]c(=O)[nH]3)n2-c2ccc(Cl)cc2)CC1,-4%,5%,-22%,35µM*,-9%[57.1 µM],22%[57 µM]
CCOC(=O)/C(=N\Nc1ccc(Cl)cc1)Sc1nnc(-c2ccc(OC)cc2)n1C,?,0%,-25%,10µM*,-23%,35%
O=C(N/N=C/c1cc(Br)c(Br)o1)c1cccnc1,?,-5%,32µM*,?,?,-3%
CN1CCc2c(sc(NC(=O)Cc3ccccc3)c2C#N)C1,-10%,/,-27%,45µM*,-17%,4%
CCOC(=O)N1CCN(C(=O)c2ccc(CS(=O)(=O)c3ccccc3OC)o2)CC1,7%,0%,79µM*,22%[59 µM],0%,33%
SMILES,BAZ2B block,TDP1 inh,Sfp inh,G9a block,JMJD2A Tudor inh,HP1b binding inh
O=C(Nc1ccc(N2CCCC2)cc1)c1ccc(Br)cc1,?,/,-15%,/,-31%,12%
CCOC(=O)C1CCN(C(c2ccccc2)c2c(O)cc(C)n(Cc3ccco3)c2=O)CC1 (configuration not stated),-19%,0%,/,-49%[59 µM],-11%,40%[57 µM]
COc1ccc(Br)cc1CN(C)CC(=O)Nc1cccc(S(N)(=O)=O)c1,-19%,2%,13%,13%,-6%[11.4 µM],40%
CC1CCCN(CCOc2ccc3ccccc3c2Br)C1 (configuration not stated),22µM*,-5%,16µM*,?,?,?
COc1cccc(/C=C2\SC(=O)N(CCC(=O)N3CCC(C(=O)O)CC3)C2=O)c1,?,6%,2%,71µM*,-12%,40%
Cc1ccc(C2=NOC(=O)/C2=C\c2ccc(C)o2)cc1,11µM*,10%,40µM*,/,35µM*,28µM*
O=C1Nc2c(Br)cccc2C1=O,/,0%,/,/,-1%,54%
Cc1cc(NC(=O)C23CC4CC(CC(C4)C2)C3)n[nH]1,?,0%,22%,13%,-6%,48%
COc1ccc2c(C=O)c[nH]c2c1,-3%,-1%,8%,-5%[59 µM],-13%,3%
COc1ccc(/C=C/C(=O)OC(C)CN2CCCCC2)cc1 (configuration not stated),-27%,/,6%,20µM*,-14%,25%
COc1ccc(NC(=O)COC(=O)CC2CCCC2)cc1,/,-3%,/,/,-13%,8%
O=C(O)c1ccc2c(=O)[nH]c(CN3CCOCC3)nc2c1,?,2%,-21%,?,35µM*,14%
COc1cccc(N2CCN(C(=O)c3ccc(CS(=O)c4ccc(Cl)cc4)o3)CC2)c1 (configuration not stated),?,4%,2%,-20%,-35%,-4%[57 µM]
COc1ccc(C2=CSC3=NCCN23)cc1F,-10%,2%,-10%,28µM*,-12%,6%
Cc1ccccc1CC1SC(N)=NC1=O (configuration not stated),-20%,/,16%,32µM*,-13%,21%
CSc1nnc(SC)nn1,/,9%,-22%,/,/,/
COC(=O)c1cc(=O)nc2sc(-c3ccc(F)cc3)nn12,5%,5%,22µM*,4µM*,-35%,?
COc1cccc(C2=NOC(C(=O)Nc3cc(C)nn3-c3ccccc3)C2)c1OC (configuration not stated),10%,0%,?,45µM*,6%,17%
